# Source: PubChem
# Only some compounds are listed: those with a hit (about 5.4% of all), similar ones and a draw of the others.
# HSF1 inh: HSF1 inhibition | NIH3T3-HGL HSE-luciferase, MG132-induced, luminescence 8 h; stronger effect = lower value | activity change, negative = inhibition, % at 7.5 µM (by protocol) | hit rate 0.77% among 300,000 | AID 2098;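 active means more than half of replicate wells show activity change below -50%, luminescence cut by over half; inconclusive means some wells, but at most half, below -50%; inactive means no replicate well below -50%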;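 further: luciferase reports HSF-1 transcriptional activity via heat shock element; 0% = median of DMSO wells and -100% = zero luminescence signal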
# AHR act: activators of human aryl hydrocarbon receptor | activation, % at 5 µM | AHR-responsive luciferase reporter cells, luminescence | hit rate 2.5% among 320,000 | P35869; in the data active means activation above about 47%;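 further: 0% = vehicle wells and 100% = reference agonist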
# GAA850 FXN act: activators of GAA850 frataxin (FXN) promoter | HEK293 lucGAA850 FXN promoter luciferase reporter, 24 h; percent of 10 µM SAHA response | activation, % at 6 µM | hit rate 0.56% among 360,000 | AID 540364;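 active means activation above the average of all compounds screened plus 3 SD, cutoff fixed separately per campaign, cut at about 7.5% in these data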;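 further: 0% = DMSO wells and 100% = 10 µM SAHA wells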
# HSF-1 act: increases HSF-1 driven luciferase reporter signal | NIH3T3-HGL HSF-1 luciferase reporter, MG132, 8 h; 100% = twice DMSO control signal | activation, % at 9 µM | hit rate 1.7% among 300,000 | AID 504408;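 active means mean replicate activation of at least 50% with a set share of replicates each reaching 50%; inconclusive means only one of those two conditions met; inactive means mean below 50% and too few replicates reaching it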;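 further: 0% = median of the neutral control wells and 100% = twice that signal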
# DAX1 inh: NR0B1 (DAX1) inhibition; P51843; HEK293 Gal4-DAX1 luciferase reporter, luminescence; inhibition, % at 6.75 µM; hit rate 0.99% among 340,000;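 active means inhibition above the mean over all tested compounds plus 3 SD, cut at about 4.2% in these data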;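 further: 0% = DAX1-transfected cells with DMSO and 100% = empty-vector control cells with DMSO; inhibition shows as a rise in luminescence from relieved DAX1 repression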
# Target sequence (P51843 207-470 limits assumed): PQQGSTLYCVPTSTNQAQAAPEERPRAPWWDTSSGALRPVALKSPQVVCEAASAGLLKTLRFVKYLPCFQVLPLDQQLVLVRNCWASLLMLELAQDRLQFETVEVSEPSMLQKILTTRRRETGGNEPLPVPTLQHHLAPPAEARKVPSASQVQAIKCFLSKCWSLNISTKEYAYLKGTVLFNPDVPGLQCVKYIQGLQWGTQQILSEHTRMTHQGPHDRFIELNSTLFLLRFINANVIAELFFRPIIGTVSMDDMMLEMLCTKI
# * marks the source's active call; other numbers are inactive results; u = inconclusive; x = no result given.
SMILES,HSF1 inh,AHR act,GAA850 FXN act,HSF-1 act,DAX1 inh
Cc1cccc(-n2ncc3c(NCCCN4CCCC4=O)ncnc32)c1,-6,25,1,0,-1
COC(=O)c1c(C)[nH]c(C(=O)CC#N)c1C,-1,1,2,-14,3
Cc1ccc(/C=C2\OC(=O)c3ccccc32)cc1,48,39,4,59*,2
CC(OC(=O)c1cccc(-n2cnnn2)c1)C(=O)Nc1ccc(N(C)C)cc1 (centres undefined),0,6,0,14,0
CC1C/C(=C/c2ccccn2)C(=O)/C(=C/c2ccccn2)C1 (centres undefined),45,0,-16,89*,-6
Cc1ccc(/C=C/C(=O)Nc2ccc(S(=O)(=O)Nc3cc(C)nc(C)n3)cc2)cc1,39,0,1,64*,4
N#C/C(=C\c1ccccn1)c1ccccn1,-60*,24,4,-66,-2
Cc1ccc(N(NC(=O)C(O)(c2ccccc2)c2ccccc2)C(=O)CCl)cc1,72,-1,-5,75*,-1
CCCCNC(=O)c1ccc(NC(=O)CC2SC(N3CCCC3)=NC2=O)cc1 (centres undefined),x,0,1,x,2
Cc1cc(Br)cc(/C=N/NC(=O)c2ccc3c(c2)OCO3)c1O,8,62*,-2,20,2
Cc1cc(C)n(CCc2nc(-c3ccc(-c4ccccc4)cc3)cs2)n1,35,3,1,52*,0
CCN(CC)C(=O)[C@H]1C[C@H](CC(=O)NC/C=C(\C)CCC=C(C)C)C(=O)N2CCc3c([nH]c4cc(CCC(=O)N(C)C)ccc34)[C@]12C,x,x,0,x,-1
CC1CCN(C(c2ccc(N(C)C)cc2)c2nnnn2Cc2ccccc2)CC1 (centres undefined),48,4,1,66*,2
CN(C)C(=C(C#N)C#N)N1CCN(c2ccc(Cl)cc2)CC1,-11,68*,-1,-8,0
O=C1CN(C(=O)COC(=O)CNS(=O)(=O)/C=C/c2ccccc2)c2ccccc2N1,1,-1,0,12,0
COc1ccc(NC(=O)Nc2cccc3[nH]c([C@@H]4O[C@H](CO)[C@@H](O)[C@H](O)[C@H]4O)nc23)cc1OC1CCCC1,x,x,-1,x,x
COc1ccc(-n2cc(-c3ccc(Cl)cc3)[nH]c2=S)cc1,18,42,5,28,3
O=c1c2ccccc2nnn1CSc1ccccc1F,29,45,0,82*,3
C/C(CC(=O)NC(C)(C)C)=N\NC(N)=S,-3,1,0,3,0
O=C(Nc1ccc(Cc2ccncc2)cc1)c1ccc([N+](=O)[O-])o1,98,-1,4,144*,0
Cc1ccccc1OCCCC(=O)Nc1ccccc1C(F)(F)F,38,6,0,91*,0
CCOC(=O)C1=C(C)NC(C)=C(C(=O)OCC)C1/C=C/c1ccccc1OC,26,13,1,67*,6.4*
CCN1CCSc2ccc(C(=O)NCc3cccc(Br)c3)cc21,78,28,0,121*,0
O=C(Nc1ccc(Br)cc1)c1ccccc1Br,33,5,3,53*,4.9*
OC(c1ccccc1)C(NCCNCc1ccccc1)c1ccccc1 (centres undefined),x,x,-3,x,0
SMILES,HSF1 inh,AHR act,GAA850 FXN act,HSF-1 act,DAX1 inh
O=C(Nc1cccc(Cl)c1)c1ccc(Cn2cc(Cl)cn2)cc1,20,11,2,53*,0
CCC(=O)Nc1ccc(NC(=O)c2oc3ccccc3c2C)cc1,11,6,-10,19,-1
CC1COc2ccccc2N1S(=O)(=O)c1ccc(Cl)cc1 (centres undefined),-4,5,0,0,0
CCC(C)[C@H](NC(=O)N1CC(=O)Nc2ccccc21)C(=O)N[C@H](C(=O)O)c1ccccc1 (some centres undefined),-3,1,3,9,0
Cc1ccc(N=c2sc(C)c(C)n2C)cc1,4,77*,5,1,4
Cc1noc(C)c1C(=O)NCCCN1CCCC1=O,-7,12,0,9,0
O=C(COc1ccc(S(=O)(=O)N2CCCC2)cc1)N1CCCC1,-14,-1,1,-11,0
Oc1[nH]c2ccccc2c1N=Nc1ccccc1Cl,-56,x,4,-56,3
CC(C)CCNc1nc2c(cc1C#N)COC(C)(C)C2,1,2,0,-14,-1
O=[N+]([O-])c1ccc(Nc2nc(N/N=C/c3cccc(F)c3)nc(N3CCCC3)n2)cc1,-2,145*,-1,5,0
Cc1ccc(NC(=S)NC(=O)C2CCC2)cc1C,-59*,1,4,-64,1
Cc1cccn2c(=O)c3cc(C(=O)N4CCCCC4C)sc3nc12 (centres undefined),x,29,2,x,1
COc1ccc(/C=C/C(=O)N2CC(C)OC(C)C2)cc1OC (centres undefined),-1,5,0,4,1
COc1ccc(C(C2C(=O)CC(C)(C)CC2=O)C2C(=O)CC(C)(C)CC2=O)cc1,4,0,-1,22,3
Cn1c2ccccc2c2cc([N+](=O)[O-])ccc21,-6,-5,2,17,-2
CCOC(=O)c1[nH]cnc1C(=O)Nc1cccc(Cl)c1,-6,1,1,-8,0
COC(=O)c1ccc(NC(=O)C2C3C=CC(C3)C2C(=O)O)cc1 (centres undefined),-52*,4,0,-53,0
O=C(O)Cn1cc(/C=N/Nc2ccc([N+](=O)[O-])cn2)c2ccccc21,6,x,4,10,5.4*
O=C(O)c1cccc(NC(=O)c2ccccc2NC(=O)c2cccs2)c1,x,x,-1,x,1
COc1cc(CCCN2C(N)=NC[C@@H]2Cc2ccccc2)cc(OC)c1OC,-7,-5,2,-8,1
CCCCNC(=O)C1(C)CCCCN1C(=O)c1ccc2ccccc2n1 (centres undefined),x,x,-1,x,x
CCOC(=O)C1[C@H]2C(=O)N(C(C)c3ccc(OC)cc3)C[C@]23C=C[C@H]1O3 (some centres undefined),-3,0,-3,10,0
Cc1cc(N2CCOCC2)ccc1/C=C\[N+](=O)[O-],75,5,2,80*,-1
COc1cc(C(=O)OC2CC3CCC2(C)C3(C)C)ccc1OC(C)=O (centres undefined),3,3,1,6,4.7*
O=C(/C=C/c1ccc(F)cc1)Nc1cc(S(=O)(=O)N2CCOCC2)ccc1N1CCCC1,19,-3,-4,10,0
CCN1C[C@@H]2[C@@H]3C(=O)N(C)C(=O)[C@@H]3[C@](CC)(C1=O)N2C(=O)c1ccc(F)cc1,x,x,0,x,4.6*
O=C(CCCCCCN1C(=O)c2ccccc2C1=O)N1CCC(c2ccccc2)C1 (centres undefined),-64*,1,-2,-71,3
COc1ccc(OCCOC(=O)c2cccs2)cc1,18,0,1,63*,0
CCN(CC)S(=O)(=O)c1ccc(-c2csc(C)n2)cc1,1,3,4,-2,6.5*
CCc1ccc(NC(=O)c2cnc3scc(C)n3c2=O)cc1,22,63*,2,27,1
